# About 2,200 (100%) of roughly 2,200 compounds were called active. The set was probably picked from earlier hits. The list shows a part of the results. Measured potencies and affinities stand elsewhere. Results filed as inconclusive are left out. No rule for the calls is given here.
# Assay: PubChem AID 449748
# Conditions: cancer stem cell-like cells viability, luminescence; series mostly up to 19.5 µM; activity change, negative = inhibition: at the top concentration
row,SMILES,"activity change, negative = inhibition"
1,CSc1ccccc1C(=O)Nc1cc(C)ccc1C,31.1% (inactive)
